# Coupling enz: coupling enzyme interference in Giardia aldolase counter-screen | coupling enzyme system counterscreen, AmpLite Red fluorescence | activity change, negative = inhibition, % at 58.2 µM, hits read low | 0.67% of 290,000 active | AID 2472; in the data active = activity change below about -30%
#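 Compounds tested against the coupling enzymes alone at 57.5 uM final; readout was AmpLite Red fluorescence (525/598 nm) after 20 min at RT.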
# Tau ThT inhib: tau fibrillization inhibition (ThT binding); P10636; recombinant tau K18 P301L, heparin-induced fibrillization, ThT fluorescence; Potency, µM (series often up to 57.4 µM), for the others: at the highest dose activity, negative = inhibition, most hits filed as inhibitors; 2.1% of 270,000 active; also: potency is read from the fitted curve at half-maximal effect; nearly all actives have a fitted effect of over 55% in size
# Target sequence (P10636 561-689 P618L limits assumed): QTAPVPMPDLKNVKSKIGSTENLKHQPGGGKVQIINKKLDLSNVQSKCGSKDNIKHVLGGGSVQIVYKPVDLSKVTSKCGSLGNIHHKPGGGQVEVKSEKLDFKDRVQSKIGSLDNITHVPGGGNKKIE
#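 Fibril formation assay: tau K18 P301L at 15 uM with trace Alexa 594 label, heparin inducer 20 uM, pH 7 sodium acetate buffer, 37 C for 6 hr; endpoint ThT signal.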
# Tau FP inhib: blocks human tau fibril formation measured by polarization; 0.39% of 280,000 active; Potency, µM (highest dose often 57.7 µM), inactives show at the highest dose activity, negative = inhibition, actives largely listed as inhibitors; AID 1468; K18 P301L tau heparin fibrillization, Alexa594 FP, 6 h; P10636; also: potency is read from the fitted curve at half-maximal effect; nearly all actives have a fitted effect of over 55% in size
#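 Compound effects on tau fibrillization are measured by Alexa 594 fluorescence polarization (ex 555, em 632 nm). K18 P301L tau is used at 15 uM with 0.24 uM labeled tracer, and 20 uM heparin induces aggregation over 6 hr at 37 C.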
# Sfp PPTase inh: blocks B. subtilis Sfp PPTase activity; 3.5% of 310,000 active; AID 1490; Q9F4F7; Potency, µM, without a hit: largest response in the series, negative = inhibition, hits mostly inhibitors; Biochemical Sfp PPTase activity, qHTS;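 also: the enzyme is Sfp with the accession as filed and its product quenches rhodamine fluorescence; potency is read from the fitted curve at half-maximal effect; 0% = enzyme reaction without inhibitor and -100% = no enzyme wells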
#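 Step 1, compound plus 15 nM Sfp-PPTase, 15 min, room temperature. Step 2, add rhodamine-CoA (5 uM) and BHQ-2-YbbR (12.5 uM). Step 3, read 525/598 nm fluorescence at 0 and 30 min.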
# Tau fluor cs: counter-screen for tau fibril formation inhibitors | 0.93% of 280,000 active | Potency, µM (top dose mostly 57.7 µM), inactives show at the highest dose activity change, negative = decrease | tau K18 P301L (four-repeat tau fragment) Alexa594 fluorescence, heparin fibrillization; also: potency is read from the fitted curve at half-maximal effect; nearly all actives have a fitted effect of over 55% in size
#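 Human K18 P301L tau (15 uM unlabeled plus 0.24 uM Alexa 594-labeled, final) in 100 mM sodium acetate pH 7 was mixed with compound and 20 uM heparin and incubated 6 hr at 37 C.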
# KDM4E inh: inhibitors of human JMJD2E histone demethylase; B2RXH2; JMJD2E catalytic domain, FDH-coupled NADH fluorescence (FDH is formaldehyde dehydrogenase); Potency, µM (titrated, usually from 57.1 µM), inactives show at the highest dose activity change, negative = inhibition, usual class: inhibitors; 1.6% of 230,000 active; active = well fitted inhibition curve with a large enough effect, not every such curve was filed as active; inconclusive = small, poorly fitted or top-dose-only effect, or another doubt; inactive = no such curve, though single readings can be large or run the other way;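 also: potency is read from the fitted curve at half-maximal effect; 0% = wells with enzyme and -100% = buffer wells without enzyme; nearly all actives have a fitted effect of over 50% in size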
# Target sequence (B2RXH2 1-337 limits assumed): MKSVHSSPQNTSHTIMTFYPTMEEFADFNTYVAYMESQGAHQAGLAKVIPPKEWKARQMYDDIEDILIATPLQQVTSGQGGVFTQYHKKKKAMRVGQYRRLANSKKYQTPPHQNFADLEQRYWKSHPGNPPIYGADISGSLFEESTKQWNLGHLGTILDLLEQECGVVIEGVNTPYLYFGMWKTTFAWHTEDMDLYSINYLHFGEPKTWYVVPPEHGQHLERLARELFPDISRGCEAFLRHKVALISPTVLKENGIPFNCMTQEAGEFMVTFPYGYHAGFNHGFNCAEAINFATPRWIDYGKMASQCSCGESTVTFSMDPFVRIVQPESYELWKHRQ
# * hit, by the source's call; ? = inconclusive; nt = no result shown; [ ] = another dose, or the depositor's remark. An excerpt weighted towards active compounds, which were near 5.3% of everything screened. Unless noted, calls follow the shape of the dose curve; as a rule, active = well fitted curve in the direction sought with a large enough effect; inconclusive = small, poorly fitted or top-dose-only effect, or another doubt; inactive = no such curve, though single readings can be large; an effect the other way counts as inactive or inconclusive. Unless noted, % is scaled to controls: 0 for no effect and ±100 for the full control effect.
SMILES,Coupling enz,Tau ThT inhib,Tau FP inhib,Sfp PPTase inh,Tau fluor cs,KDM4E inh
Cc1ccc(O)c(/C=N/NC(=O)c2[nH]ncc2Br)c1,1,?,4%,0%,-16%,3.2µM*
CCOC(=O)c1c(NC(=O)/C=C/C(=O)O)sc(C)c1-c1ccc(C)c(C)c1,17,?,-6%,25µM*,-2%,-1%
Cc1ccc(C)c(N(CC(=O)Nc2ccccc2C(=O)NCc2ccco2)S(=O)(=O)c2ccccc2)c1,-6,-10%,-7%,27%,-30%,4µM*
O=C(O)c1cccc(Nc2cc(Cl)c3nonc3c2[N+](=O)[O-])c1,2,3.5µM*,2%,-65%,?,-12%
O=C(/C=C/c1ccc(O)c(O)c1)c1ccccc1O,-7,13µM*,?,-10%,?,25µM*
COc1ccc(C(=O)c2c(N)sc3c2CCN(C)C3)cc1,1,nt,nt,-3%,nt,nt
CC(C)CC(CSc1ccc(Br)cc1)N1CCN(C)CCC1=O (stereo unspecified),1,nt,nt,2%,nt,nt
O=C(c1ccc2c(=O)n(Cc3ccccc3)c(=S)[nH]c2c1)N1CCOCC1,0,nt,nt,-6%,nt,nt
C/C(CC1CC(C)(C)OC1=O)=N\NC(N)=S (stereo unspecified),-1,-4%,-3%,35µM*,-3%,?
CC/C(=N\Nc1ccnc2cc(Cl)ccc12)c1ccc(O)cc1,0,nt,nt,4%,nt,nt
CC(C)n1c(O)c(/C=C2\C=NN=C2c2ccccc2)sc1=S,-1,-11%,14µM*,17%,?,6%
CC1(C)Cc2c(sc3nc(=S)[nH]c(N)c23)CO1,-3,nt,nt,25µM*,nt,nt
O=C(COC(=O)c1cc(-c2ccco2)nc2ccccc12)NCc1ccccc1,2,?,-12%,40µM*,?,?
Cc1cc(C)nc(SCC(=O)Nc2cc(C)on2)n1,1,0%,4%,12%,6%,-1%
S=C(c1ccccc1)N1CCN(C(=S)c2ccccc2)CC1,4,-11%,-5%,1%,-15%,4%
C=C(C)Cn1c(SCC(=O)N/N=C/c2ccccc2)nc2ccccc2c1=O,4,-1%,-7%,79µM*,-19%,2%
COc1ccc(Nc2ccnc3ccccc23)cc1,-1,5%,-1%,-12%,0%,1%
CNc1ccccc(-c2ccc3cc4c(cc3n2)OCO4)c1=O,-15,5µM*,-14%,?,?,?
NS(=O)(=O)c1ccc(CCNC(=O)c2nc(SCc3ccccc3F)ncc2Cl)cc1,nt,-1%,-18%,nt,-15%,nt
Cc1onc(-c2ccccc2)c1C(=O)NC(=S)Nc1sc2c(c1C#N)CCCC2,3,28µM*,?,45µM*,-28%,-4%
CC#CCN1c2ccccc2[C@]23C[C@@H](C(=O)OC)N(S(=O)(=O)c4cccs4)C2=NC(C(=O)OC)=C(C(=O)OC)[C@H]13,2,4%[11.5 µM],4%[11.6 µM],-5%,-5%[11.6 µM],1%[11.4 µM]
CC(C)c1ccc(OCC(=O)NCC(c2ccc(Cl)cc2)N2CCOCC2)cc1 (stereo unspecified),nt,-4%,9%,nt,-4%,nt
COc1ccc(Cc2nnc(NS(=O)(=O)c3ccccc3)s2)cc1,10,-8%,2%,-2%,-4%,-5%
O=C(Nc1ccc(Nc2ccccc2)cc1)C(Cl)Cl,0,?,?,-10%,?,-10%
O=S(=O)(c1ccc(F)cc1)c1snnc1-c1ccccc1,-30*,?,3%,-2%,-8%,-28%
SMILES,Coupling enz,Tau ThT inhib,Tau FP inhib,Sfp PPTase inh,Tau fluor cs,KDM4E inh
O=C(CN1CCN(c2ccc(O)cc2)CC1)NC(c1ccccc1)c1ccccc1,-7,?,-5%,10µM*,?,-4%
Cc1cccc(N2CCN(S(=O)(=O)c3ccc(-c4cc(C(F)(F)F)on4)s3)CC2)c1C,nt,5%,?,nt,-7%,nt
COc1ccc(-n2c(=O)c(-c3ccccc3)nc3cnc(N4CCOCC4)nc32)cc1,-1,nt,nt,28%,nt,nt
Oc1ccc(/C=C\c2cc(O)cc(O)c2)cc1,1,14µM*,10%,-3%,14µM*[quencher],?
O=C1COc2ccc(S(=O)(=O)N3CCCC3)cc2N1,0,nt,nt,7%,nt,nt
CCOc1ccc(CNC(=O)CN2N=C(c3ccccc3)CCC2=O)cc1OC,nt,3%,3%,nt,-6%,nt
CCOC(=O)CSC1=NC(=O)CS1,-2,-8%,-2%,79µM*,-7%,2%
O=C(N/N=C\c1ccccn1)c1ccccc1O,0,-16%,7%,?,-9%,?
O=C1c2cc(O)cc(O)c2OC[C@@H]1c1ccc(O)c(O)c1,-2,nt,nt,-11%,nt,nt
COc1ccc([N+](=O)[O-])cc1NC(=O)Cc1ccccc1Cl,-2,2%,-9%,-26%,-11%,-7%
CN1C(=O)/C(=C\c2cc(N=Nc3ccccc3)ccc2O)SC1=S,-4,3.5µM*,?,-2%,4.5µM*[quencher],-5%
COc1cccc(NC(=S)/C(=C(\[O-])c2ccc(OC(F)F)cc2)[n+]2ccccc2)c1,-18,?,-4%,50µM*,-9%,-6%
COc1ccc(-c2cn3cc(C)ccc3n2)cc1Br,-17,17%,-6%,-18%,-15%,?
COc1ccc(NC(=O)C(C)N2CCN(C)CC2)cc1 (stereo unspecified),-2,nt,nt,63µM*,nt,nt
CCOC(=O)N1CCC(NC(=O)C2CCN(C(=O)c3cc4oc(C)cc4n3Cc3c(F)cccc3Cl)CC2)CC1,-5,?,-5%,20µM*,-5%,4%
CN1CCc2nc3sc(C(=O)Nc4ccccc4OC(F)(F)F)c(N)c3cc2C1,nt,-8%,-7%,nt,-26%,nt
Cc1ccc2c(c1)-c1nc(-c3ccc4c(c3)NC(=O)CO4)cc(-c3ccc(Cl)cc3)c1CO2,nt,11%,?,nt,-1%,nt
Cc1cccc2c(N=Nc3ccc(S(=O)(=O)Nc4cccc(Cl)c4)cc3[N+](=O)[O-])c(O)[nH]c12,5,?,4%,17%,5.6µM*[quencher],6%
CCOC(=O)/C(=C\c1ccc(Cl)cc1)c1nc2sc(C)c(C)c2c(=O)[nH]1,2,?,-3%,40µM*,-3%,7%
O=C(/C=C/c1c(Cl)cccc1Cl)n1cccn1,5,10µM*,?,?,-13%,-4%
O=c1ccsn1Cc1ccccc1,-3,10µM*,14µM*,0.63µM*,-17%,5%
CC1CC(O)CC(C)(C)C1 (stereo unspecified),nt,nt,nt,8%,nt,nt
